# HCV inhibitor: HCV inhibition; Potency, µM (highest dose often 41.8 µM), most hits filed as inhibitors; Huh7.5.1 HCVcc-Cre infection, luciferase reporter, 44 h; 340,000 tested, 3.4% active
#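 Antiviral activity was scored by luciferase reporter output from cells infected with HCVcc-Cre (~0.5 moi) in presence of compound, 44 h infection period, cells seeded 1,000/well 4 h prior.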
# RE007 growth inh: less growth of the S. pombe RE007 Vpr strain; S. pombe RE007 Vpr strain, BacTiter-Glo ATP luminescence, 24 h; Potency, µM (doses to about 92.2 µM), most hits filed as inhibitors; 360,000 tested, 0.21% active; AID 651644; active means well fitted falling curve with a large enough effect; inconclusive means small, poorly fitted or top-dose-only effect; inactive means no such curve, though single readings can be large or run the other way; further: nearly all actives have a fitted effect of over 50% in size
#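 Fission yeast strain RE007, carrying one chromosomally integrated HIV-1 vpr copy, was seeded at OD 0.01 in PMG+AL medium with 23 nL pinned compound. After 24 h at 30 °C and 99% humidity, viability was read by BacTiter-Glo luminescence.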
# Lassa entry inh: Lassa virus entry inhibition. Potency, µM (top dose mostly 37.9 µM), actives largely listed as inhibitors. Lassa virus pseudotype entry inhibition, cell reporter. AID 540256. 300,000 tested, 1.2% active; calls by dose curve; tested in HEK293 cells; further: nearly all actives have a fitted effect of over 50% in size
# FMDV inh: antivirals against foot and mouth disease virus | FMDV antiviral cell-based qHTS | Potency, µM (doses to about 57.9 µM), actives largely listed as inhibitors | 410,000 tested, 1.2% active | AID 1159524; calls by dose curve; tested in HEK293T cells; further: read-out not given here; nearly all actives have a fitted effect of over 45% in size
# Sm TGR inh: S. mansoni TGR enzyme inhibition; Q962Y6; purified TGR, DTNB reduction, TNB absorbance 405 nm; Potency, µM (top dose mostly 114 µM), usual class: inhibitors; 360,000 tested, 3% active; AID 485364; further: nearly all actives have a fitted effect of over 60% in size
#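 Kinetic colorimetric format: TGR-catalysed, NADPH-driven DTNB reduction monitored via TNB absorbance. Enzyme dispensed at 20 nM; compound exposure 15 min at room temperature before reaction start.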
# MARV entry inh: inhibitors of Marburg virus binding or cell entry | Marburg virus pseudotyped entry inhibition, cell reporter | AID 540276 | 300,000 tested, 1.8% active | Potency, µM (doses to about 37.8 µM), most hits filed as inhibitors; calls by dose curve; tested in HEK293 cells
# A number is an active result; . = inactive; ? = inconclusive; / = not tested or not shown; [ ] = another dose, or the depositor's remark. This is a sample that favours compounds with a hit; in the whole collection about 7.2% have one here. Unless noted, the call rests on the fitted dose curve; in most records, active means well fitted curve in the direction sought with a large enough effect; inconclusive means small, poorly fitted or top-dose-only effect, or another doubt; inactive means no such curve, though single readings can be large; an effect the other way counts as inactive or inconclusive.
SMILES,HCV inhibitor,RE007 growth inh,Lassa entry inh,FMDV inh,Sm TGR inh,MARV entry inh
CCOC(=O)c1ccc(-n2c(CCC(=O)O)ccc2-c2ccccc2)cc1O,/,/,.,.,18µM,.
Cc1ccc(CN2CCC(C(=O)Nc3cccc(-c4cccc(F)c4)c3)CC2)o1,?,.,/,.,?,/
COCCCNc1nc2c(c(=O)[nH]c(=O)n2C)n1C[C@@H](O)COc1ccccc1,/,/,/,/,/,.
COc1ccc(/C=C/c2cc(C(=O)O)c3ccccc3n2)cc1,.,?,?,2.8µM,.,?
CCN1CCN(S(=O)(=O)c2ccc(Cl)c(C(=O)N(CC)Cc3ccccc3)c2)CC1,?,.,.,.,.,.
Cc1ccn2c(=O)nc(SCC(=O)NCc3ccco3)nc2c1,.,.,.,.,35µM,.
COCCn1c(=O)c(C)nc2cnc(Nc3ccccc3)nc21,/,/,/,.,/,/
O=C(c1ccc2c(c1)N(Cc1cccc(Cl)c1)C(=O)c1ccccc1S2(=O)=O)N1CCN(c2cccc(C(F)(F)F)c2)CC1,/,/,.,.,.,/
COc1cc(/C=C/C(=O)Nc2ccc(C)cc2)cc(OC)c1OC,?,.,?,.,.,.
Cc1[nH]c2ccc(C(=O)OC(C)C(=O)NC3(C#N)CCCCC3)cc2c1C (configuration not stated),14µM,.,?,.,.,?
Cc1ccc(NC2=C(Cl)C(=O)OC2OC(=O)c2ccco2)cc1 (configuration not stated),.,.,.,/,14.1µM,.
CN1CCc2c(C#N)c(N3CCCCC3)nc(N3CCOCC3)c2C1,.,.,.,.,/,.
COc1ccc(C2=NO[C@@H]3C(=O)N(c4c(C)cccc4C)C(=O)[C@H]23)cc1OC,.,.,.,.,?,.
COc1ccc(C(=O)c2cn(Cc3ccccc3F)c3ccc(F)cc3c2=O)cc1,/,/,?,.,.,.
CCOC(=O)CNC(c1ccccc1)c1cc(Br)ccc1NC(=O)CCN1CCOCC1 (configuration not stated),.,.,?,.,6.31µM,?
COc1ccc(/C=N/Nc2nc(-c3cccnc3)nc3ccccc23)cc1OC,.,.,.,.,.,?
CN(Cc1ccc(F)cc1)C(=O)c1cccc(S(=O)(=O)N2CCN(c3ccc(F)cc3)CC2)c1,10µM,.,?,?,.,?
Cc1ccc(N2C(=O)[C@@H]3C(c4cccnc4)=NO[C@@H]3C2=O)cc1,.,?,/,.,7.94µM,/
O=C(N/N=C/c1cccnc1)c1cccc(Cl)c1,.,.,.,.,.,.
COC(=O)c1ccc(COc2ccccc2/C=N/NS(=O)(=O)c2ccccc2)cc1,10µM,.,.,.,.,13µM
COc1cc(OC)cc(C(=O)NCc2ccc3[nH]c(C)cc3c2)c1,.,.,/,.,?,/
CN(C1CCCCC1)S(=O)(=O)c1ccc2c(c1)c(=O)c(C(=O)N1CCN(c3ccc(F)cc3)CC1)cn2C,/,/,.,.,.,.
Cc1cc(Nc2cccc(C(F)(F)F)c2)nc2ccc(NC(=O)c3ccc(N(C)C)cc3)cc12,/,/,.,.,.,?
Cc1ccc2c(c1)C1C[N+](C)(CC(=O)c3ccc(Cl)cc3Cl)CCC1N2C(=O)c1ccc(F)cc1 (configuration not stated),13µM,.,/,.,/,/
Cc1cc(SCC(=O)NC(=O)NCc2ccco2)nc2ccccc12,.,.,.,.,40µM,.
SMILES,HCV inhibitor,RE007 growth inh,Lassa entry inh,FMDV inh,Sm TGR inh,MARV entry inh
COc1ccc(OC(F)(F)F)cc1CC1(C)C(=O)Nc2c(Cl)ccc(Cl)c21 (configuration not stated),/,.,/,?,/,/
Cc1ccc(CCNC(=O)c2cc3c(=O)n(C)c4ccccc4c3n2C)cc1,/,/,.,.,.,.
CN1C(=O)NC(c2cccc(O)c2)C(C(=O)c2cccs2)C1(O)C(F)(F)F (configuration not stated),.,.,?,/,3.5µM,.
CC(=O)c1cccc(-n2c(CCC(=O)O)ccc2-c2ccc(C)cc2)c1,.,.,?,.,32µM,.
CCN(CC)S(=O)(=O)c1cccc(-c2nnc(SCCOc3ccc(Cl)cc3)o2)c1,?,.,?,?,?,?
COc1ccc(CN(C)C(=O)c2cccc(S(=O)(=O)N3CCCc4ccccc43)c2)c(OC)c1OC,11.2µM,.,/,?,/,/
Cc1ccc(C(c2c(NC(=O)c3ccco3)sc(C)c2C)N2CCOCC2)cc1 (configuration not stated),/,.,/,.,/,/
O=S(=O)(c1ccc(F)cc1)N1CCCNCC1,.,.,/,.,.,/
CCOc1ccc(Cl)cc1CSc1n[nH]c(CC)n1,11µM,.,.,.,.,.
CC(C)(C)C1CCc2c(sc(NC(=O)c3ccncc3)c2C(=O)Nc2ccccc2Cl)C1 (configuration not stated),/,/,.,.,.,.
CCN(CC)CCCn1c(=S)[nH]c2cc(Cl)ccc2c1=O,7.08µM,.,.,.,.,.
O=c1cc(-c2ccccc2)[nH]n1-c1ccccc1,.,.,.,.,/,?
O=c1cc(-c2cc3ccccc3oc2=O)c2ccc(O)cc2o1,/,/,/,.,/,/
O=C(NCC1Cc2cc(-c3cncnc3)cc(Cl)c2O1)c1cccc(Cn2cccn2)c1 (configuration not stated),/,/,/,.,/,/
S=C(Nc1ccccc1)Nc1nc2ccccc2n1CCOc1ccccc1,6.3µM,.,.,.,.,?
CCc1c(C)nc2nncn2c1NCc1ccccc1,/,/,.,?,.,.
O=c1ccc(=O)n(-c2ccccc2)[nH]1,.,.,?,.,5µM,.
Cc1c(/C(O)=C2/C(=O)C(=O)N(Cc3cccnc3)C2c2cccs2)cnn1-c1ccccc1 (configuration not stated),.,.,.,.,.,.
CCn1cc(CN2CCC(C(=O)Nc3cccc(-c4cccc(F)c4)c3)CC2)cn1,8.91µM,.,.,.,.,.
CC(OC(=O)c1ccc(-c2ccc(O)cc2)cc1)C(=O)NC1CCCCC1C (configuration not stated),13µM,.,.,.,.,?
COc1ccc(OC)c(NC(=O)CC(=O)Nc2ccc3nc4n(c(=O)c3c2)CCCCC4)c1,/,/,.,.,.,.
COc1ccc(CNC(=O)/C=C/c2ccco2)cc1OC,.,.,.,.,3.16µM,.
C#CC(=O)N(c1cccc(OC)c1)C(C(=O)NC1CCCC1)c1cccs1 (configuration not stated),0.56µM,.,?,/,7.9µM,2.9µM
O=C(OCc1nc2ccc(Cl)cc2n1CCO)c1ccccc1,.,.,.,?,17.8µM,.
Cc1cc(NCc2ccccc2)n2ncc(-c3ccccc3)c2n1,?,.,?,.,.,?
COc1ccc(/C=C/C(=O)Nc2ccccc2C(=O)O)cc1,.,.,?,.,.,1.6µM
CC(C)N(C)C1CCN(S(=O)(=O)c2ccc3[nH]c(=O)ccc3c2)CC1,/,/,.,.,50.1µM,/
COc1ccc(/C=C/C(=O)Nc2ccccc2C(=O)O)cc1OC,.[8.37 µM],/,1.3µM,.,.,1.5µM
CCC(C(=O)NCc1cccc(C)c1)n1nc(C)c2c(C)n(-c3ccccc3)nc2c1=O (configuration not stated),13µM,.,/,.,.,/
Cc1ccc(S(=O)(=O)/N=C2\C=C(Nc3ccc(O)cc3)C(=O)c3ccccc32)cc1,6.31µM,.,2.82µM,10µM,/,?
